This is a sample that favours compounds with a hit; in the whole collection about 2.4% have one here.
POLH inh: DNA polymerase eta (human) inhibition | Q9Y253 | recombinant Pol eta, fluorescent DNA replication assay | Potency, µM (titrated, usually from 114 µM), for the others: at the top dose activity change, negative = inhibition, actives largely listed as inhibitors | hit rate 1.2% among 390,000; also: % is scaled to controls: 0 for no effect and ±100 for the full control effect
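Fluorescent replication assay: 50 nM final substrate added after a 15 min room-temperature compound preincubation with 10 nM enzyme. Signal taken at 0 min and again at 10 min.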
POLI inh: DNA polymerase iota (human) inhibition | AID 588590 | Q9UNA4 | Potency, µM (doses to about 115 µM), inactives show top-dose activity, negative = inhibition, most hits filed as inhibitors | Pol iota fluorescent replication assay, 10 min | hit rate 1% among 390,000
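Fluorescent replication assay read twice, at 0 min and 10 min after adding 50 nM (final) substrate. Enzyme (10 nM) and compounds were first incubated 15 min at room temperature; enzyme-free buffer wells were negative controls.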
Pol beta inh: DNA polymerase beta (human) inhibition; P06746; Pol beta primer extension/strand displacement, fluorescence kinetic; Potency, µM (highest dose often 114 µM), for the others: top-dose activity change, negative = inhibition, most hits filed as inhibitors; hit rate 1.3% among 340,000; AID 485314; also: % is scaled to controls: 0 for no effect and ±100 for the full control effect
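Preincubation: enzyme (10 nM) with compound, 15 min, RT. Reaction: substrate added to 50 nM final. Reads: 0 and 10 min. Analysis: normalized, Hill fit.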
GCN5L2 inh: inhibitors of human GCN5L2 histone acetyltransferase; Q92830; Potency, µM (series often up to 58.9 µM), inactives show at the top dose activity change, negative = inhibition, usual class: inhibitors; hit rate 0.21% among 390,000; AID 504327; GCN5L2 HAT assay, ThioGlo1 CoA-SH fluorescence; also: % is scaled to controls: 0 for no effect and ±100 for the full control effect
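GCN5L2 (20 nM) in 50mM HEPES pH 7.5, 0.1mM EDTA, 0.01% Tween-20 preincubated 15 min with compounds at room temperature. Reaction started with H3(1-25) 75uM, acetyl-CoA 70uM, ThioGlo1 50uM; CoA-thiol fluorescence (Ex340/Em540) read at 0 and 20 min.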
Pol kappa inh: DNA polymerase kappa (human) inhibition | Potency, µM (highest dose often 107 µM), without a hit: at the top dose activity, negative = inhibition, most hits filed as inhibitors | purified Pol kappa, fluorescent DNA synthesis assay, 10 min | Q9UBT6 | hit rate 0.53% among 400,000 | AID 588579; also: % is scaled to controls: 0 for no effect and ±100 for the full control effect
Target sequence (Q9UBT6 whole entry, looked up): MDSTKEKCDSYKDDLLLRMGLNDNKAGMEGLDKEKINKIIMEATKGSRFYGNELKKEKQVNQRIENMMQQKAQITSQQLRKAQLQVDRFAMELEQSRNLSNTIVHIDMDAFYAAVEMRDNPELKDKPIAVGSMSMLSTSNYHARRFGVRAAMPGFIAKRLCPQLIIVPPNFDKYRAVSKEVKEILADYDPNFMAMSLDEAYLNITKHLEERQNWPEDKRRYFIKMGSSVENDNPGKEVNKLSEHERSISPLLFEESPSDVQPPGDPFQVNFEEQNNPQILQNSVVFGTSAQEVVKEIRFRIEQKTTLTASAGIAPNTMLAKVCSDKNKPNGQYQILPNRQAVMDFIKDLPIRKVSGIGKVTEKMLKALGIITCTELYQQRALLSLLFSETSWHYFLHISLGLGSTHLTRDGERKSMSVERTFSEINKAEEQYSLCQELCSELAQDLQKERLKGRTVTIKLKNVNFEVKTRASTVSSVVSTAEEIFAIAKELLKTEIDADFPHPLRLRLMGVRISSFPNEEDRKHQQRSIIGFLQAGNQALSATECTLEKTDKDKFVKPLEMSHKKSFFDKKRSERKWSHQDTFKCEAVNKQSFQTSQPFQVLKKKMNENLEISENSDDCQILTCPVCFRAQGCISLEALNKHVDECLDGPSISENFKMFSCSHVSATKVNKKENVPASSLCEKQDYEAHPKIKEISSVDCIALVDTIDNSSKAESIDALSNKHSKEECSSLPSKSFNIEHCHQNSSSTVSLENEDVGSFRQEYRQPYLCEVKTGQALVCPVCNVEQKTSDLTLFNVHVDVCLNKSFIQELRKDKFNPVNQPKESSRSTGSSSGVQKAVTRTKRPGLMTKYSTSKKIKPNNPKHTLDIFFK
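Kinetic fluorescence screen: compound preincubated 15 min RT with 10 nM enzyme; 50 nM substrate (final) initiates; reads at 0/10 min.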
GLS inhibitor: glutaminase GLS (human) inhibition. AID 624170. hit rate 0.21% among 410,000. Potency, µM (titrated, usually from 45.5 µM), for inactives: at the highest dose activity change, negative = inhibition, usual class: inhibitors. GLS enzymatic activity, qHTS titration; also: % is scaled to controls: 0 for no effect and ±100 for the full control effect
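hKGA; 45 mM KH2PO4 pH 8.2 + 0.02% Tween-20; cpd via pin tool; 1 mM Gln soln; GluOx/HRP/Amplex Red; RT 30 min; fluor. t0 & final.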
Active calls of the source: *; ? = inconclusive; . = not tested or not shown; ! = not confirmed by another sample; [ ] = remark or other dose. Calls follow the shape of the dose curve; as a rule, active = well fitted inhibition curve with a large enough effect; inconclusive = small, poorly fitted or top-dose-only effect, or another doubt; inactive = no such curve, though single readings can be large or run the other way. Potency is read from the fitted curve at half-maximal effect.

SMILES	POLH inh	POLI inh	Pol beta inh	GCN5L2 inh	Pol kappa inh	GLS inhibitor
Cc1cc(C)cc(OCC(=O)N/N=C/c2ccco2)c1	-12.1%	113.8%	-0.8%	3.7%	-2.6%	-7.7%
Cc1csc[n+]1CC(=O)c1ccc(I)cc1	.	-0.3%	.	.	-15.6%	.
CC(=O)c1ccc2noc(-c3ccccc3)c2c1	-6.4%	33.8%	19.9%	-21.3%	12.3%	3.2%
c1ccc(-c2ccccc2OCCOCCN2CCOCC2)cc1	-5.7%	-8.1%	50.1µM*	0.9%	0.4%	6.7%
CC(=O)NS(=O)(=O)c1ccc(NC(=O)/C=C/c2ccco2)cc1	-0.7%	62.4%	?	1.2%	-14.6%	.
CCN(CC)S(=O)(=O)c1cccc(C(=O)N/N=C/c2ccccc2OCC(=O)O)c1	-2.8%	25.5%	1.8%	2.7%	0.0%	4.8%
CC1=CC(=O)c2c(O)ccc(O)c2C1=O	.	.	1.78µM*	12.6µM*	.	.
O=C(COc1ccc(Cl)cc1)OCC(=O)N1CCCCCC1	-3.0%	1.7%	35.5µM*	-1.2%	3.6%	-0.2%
CCOC(=O)/C(=C\c1cccc(O)c1)c1nc2sc(C)c(C)c2c(=O)[nH]1	-19.8%	17.8µM*	-28.5%	-6.5%	-8.6%	6.5%
CC(C)(C)n1ncc2c(=O)n(Cc3ccc(Cl)c(SC(F)(F)F)c3)cnc21	.	-4.4%	.	.	-18.2%	.
CC1=C(C#N)C(=O)N(C2CCS(=O)(=O)C2)C(=O)/C1=C\c1ccc(C)o1 (stereo unspecified)	.	.	12.6µM*	?	.	.
C/C(=N/NC(=O)CNC(=O)/C=C/c1ccco1)c1ccc(Cl)cc1	-26.1%	21.8%	22.4µM*	-13.6%	-12.5%	-1.8%
Clc1cccc[n+]1CCCCCC[n+]1ccccc1Cl	.	-2.1%	.	.	-2.7%	.
CC(=O)Nc1cccc(-n2cc3c(c2-c2ccccc2Cl)c(=O)n(C)c(=O)n3C)c1	8.2%	?	27.1%	-4.2%	89.1µM*	-2.1%
CCCCCCc1cc2cc(C(N)=O)c(=N)oc2cc1O	.	.	31.6µM*	-26.8%	.	.
Cc1ccc(C(=O)N/N=C/c2ccc([N+](=O)[O-])s2)cc1	-5.0%	?	28.2µM*	-10.1%	-14.9%	21.1%
O=C1c2oc3ccccc3c(=O)c2C(c2cccc(O)c2)N1Cc1ccc(F)cc1 (stereo unspecified)	0.6%	-14.4%	18.5%	-18.3%	-3.4%	-3.7%
Cc1ccc(NC(=O)N/C=C/c2ccco2)c(C)c1	79.4µM*	?	?	1.6%	?	-2.2%
Cn1c2c(c3cnc4cc(Cl)ccc4c31)CN(Cc1ccc(Cl)cc1)CC2	.	101.1%	.	.	-36.2%	.
C#Cc1ccc([C@H]2C=C(C(=O)OCC=C)O[C@@H](OCc3ccc(CO)cc3)C2)cc1	28.2µM*	?	.	.	?	2.9%
CCN(Cc1ccccc1)S(=O)(=O)c1ccc2[nH]c3c(c2c1)CCCCC3	-5.9%	-15.4%	1.1%	-1.6%	-16.5%	8.3%
CN(C)c1ccc(/C=C/c2ccnc3ccc(Br)cc23)cc1	.	13.3%	.	.	2.2%	.
CCOC(=O)c1c(/N=C/c2ccc(C)cc2O)sc2c1CCN(C)C2	-8.1%	-16.3%	7.0%	0.9%	-9.0%	10µM*
CCOC(=O)c1c(NC(=O)CSc2nnc(-c3ccccc3C)n2C)sc(C(C)=O)c1C	35.5µM*	15.4%	18.2%	-21.0%	?	3.6%
COc1ccc(C(=O)C[n+]2ccccc2Cl)cc1	.	-20.3%	.	.	10.9%	.
SMILES	POLH inh	POLI inh	Pol beta inh	GCN5L2 inh	Pol kappa inh	GLS inhibitor
CCc1nc2cccnc2n1-c1ccc(CC(=O)O)cc1	50.1µM*	64.4%	-1.2%	-2.4%	-23.5%	6.0%
c1cc2[nH]snc2c2nc(C3CC3)nc12	79.4µM*	?	3.6%	-7.3%	-8.4%	1.0%
COc1ccc(NC(=O)c2c(NCc3ccc(C)o3)sc3c2CCC(C)C3)cc1 (stereo unspecified)	0.1%	-3.3%	-18.1%	-13.3%	-4.8%[60.1 µM]	1.5%
CN(CC(=O)Nc1c(Cl)cccc1Cl)C(=O)c1ccccc1SCC(=O)N1CCCC1	-14.3%	24.9%	24.0%	0.5%	-7.6%	15.8µM*
O=C(NCCc1ccccc1)C(c1cccs1)N(C(=O)c1csnn1)C1CC1 (stereo unspecified)	-1.2%	89.1µM*	20.7%	-5.5%	-6.6%	-7.6%
COc1cc(OC)c2c(-c3ccccc3)cc(=O)oc2c1C(CC(=O)N1CCCC1)c1ccc(N(C)C)cc1 (stereo unspecified)	.	-7.3%	.	.	-10.4%	.
COc1ccc(NC(=O)C(NS(=O)(=O)c2ccc3c(c2)CCCC(=O)N3)C(C)C)c(OC)c1 (stereo unspecified)	-5.3%	18.1%	11.6%	17.7%	-7.6%	-10.4%
Cc1[nH]n(-c2ccccc2)c(=O)c1C=Nc1ccc(S(=O)(=O)N=C(N)N)cc1	?	50.1µM*	20.8%	1.6%	5.7%	-1.3%
Fc1ccccc1N1CCN(C(c2ccncc2)c2nnnn2C2CCCC2)CC1 (stereo unspecified)	-12.5%	79.4µM*	4.2%	-4.3%	-5.1%	6.0%
O=C(Cn1ncc(Cl)c(Cl)c1=O)NC1CCS(=O)(=O)C1 (stereo unspecified)	?	14.1µM*	?	-14.7%	?	-2.0%
CC(=O)Nc1ccc(NC(=O)c2ccco2)cc1	3.8%	18.9%	-4.5%	-12.4%	-1.8%	-18.5%
COCCNC(=O)C1(C(F)(F)F)C/C(=C\Cc2ccccc2)CCCO1 (stereo unspecified)	.	-4.9%	.	.	-14.4%	.
CCOc1ccc(C(=O)OCC(=O)NCc2ccco2)cc1OCC	?	?	20µM*	-7.5%	?	-0.2%

From PubChem
